# Measured values as given in PubChem BioAssay (NCATS).
# Results filed as inconclusive are left out. Where a call stands in place of a potency, no number is given. Unmarked numbers belong to inactive results. The source made the active and inactive calls. Calls follow the shape of the dose curve; as a rule, active = well fitted curve in the direction sought with a large enough effect; inconclusive = small, poorly fitted or top-dose-only effect, or another doubt; inactive = no such curve, though single readings can be large; an effect the other way counts as inactive or inconclusive.
# Experiments:
# [1] = target: Rap guanine nucleotide exchange factor 3 (Homo sapiens) (UniProt O95398); assay: Confirmatory qHTS for antagonist of cAMP-regulated guanine nucleotide exchange factor 3 (EPAC1) (AID 1645880); also: nearly all actives have a fitted effect of over 55% in size; also: potency is read from the fitted curve at half-maximal effect
# Summary of the method: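 Released BODIPY-GDP fluoresces less than Rap1-bound BODIPY-GDP; the signal is followed at 480/540 nm at 5-min intervals over 30 min, after 5 min at room temperature. Reactions contain 100 nM EPAC1, 250 nM RAP1B-BODIPY-GDP and 50 uM GDP; results are normalized to ATA and DMSO.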
# [2] = target: Rap guanine nucleotide exchange factor 3 (Homo sapiens) (UniProt O95398); assay: Confirmatory qHTS for agonist of cAMP-regulated guanine nucleotide exchange factor 3 (EPAC1) (AID 1645881); also: nearly all actives have a fitted effect of over 75% in size; also: potency is read from the fitted curve at half-maximal effect;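 as to activation: EPAC1 catalysed release of BODIPY-GDP from Rap1B seen as fluorescence loss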
# [3] = target: Rap guanine nucleotide exchange factor 4 (Homo sapiens) (UniProt Q8WZA2); assay: Confirmatory qHTS for agonist of cAMP-regulated guanine nucleotide exchange factor 4 (EPAC2) (AID 1645884);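 also: nucleotide exchange releases bodipy-GDP from Rap1 and this lowers its fluorescence; nearly all actives have a fitted effect of over 65% in size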; also: potency is read from the fitted curve at half-maximal effect
# [4] = target: Rap guanine nucleotide exchange factor 4 (Homo sapiens) (UniProt Q8WZA2); assay: Confirmatory qHTS for antagonist of cAMP-regulated guanine nucleotide exchange factor 4 (EPAC2) (AID 1645885); also: nearly all actives have a fitted effect of over 25% in size; also: potency is read from the fitted curve at half-maximal effect
# [5] = target: Rap guanine nucleotide exchange factor 3 (Homo sapiens) (UniProt O95398); assay: Counterscreen qHTS for antagonist of cAMP-regulated guanine nucleotide exchange factor 3 (EPAC1) (AID 1645888)
# Summary of the method: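 Measured: fluorescence of BODIPY-GDP bound to Rap1B, which falls as exchange proceeds. Conditions include 50 uM competing GDP, 5 and 30 min reads, and a later cAMP challenge for antagonist detection.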
# Rap guanine nucleotide exchange factor 4 (Homo sapiens), sequence (Q8WZA2 whole entry, looked up): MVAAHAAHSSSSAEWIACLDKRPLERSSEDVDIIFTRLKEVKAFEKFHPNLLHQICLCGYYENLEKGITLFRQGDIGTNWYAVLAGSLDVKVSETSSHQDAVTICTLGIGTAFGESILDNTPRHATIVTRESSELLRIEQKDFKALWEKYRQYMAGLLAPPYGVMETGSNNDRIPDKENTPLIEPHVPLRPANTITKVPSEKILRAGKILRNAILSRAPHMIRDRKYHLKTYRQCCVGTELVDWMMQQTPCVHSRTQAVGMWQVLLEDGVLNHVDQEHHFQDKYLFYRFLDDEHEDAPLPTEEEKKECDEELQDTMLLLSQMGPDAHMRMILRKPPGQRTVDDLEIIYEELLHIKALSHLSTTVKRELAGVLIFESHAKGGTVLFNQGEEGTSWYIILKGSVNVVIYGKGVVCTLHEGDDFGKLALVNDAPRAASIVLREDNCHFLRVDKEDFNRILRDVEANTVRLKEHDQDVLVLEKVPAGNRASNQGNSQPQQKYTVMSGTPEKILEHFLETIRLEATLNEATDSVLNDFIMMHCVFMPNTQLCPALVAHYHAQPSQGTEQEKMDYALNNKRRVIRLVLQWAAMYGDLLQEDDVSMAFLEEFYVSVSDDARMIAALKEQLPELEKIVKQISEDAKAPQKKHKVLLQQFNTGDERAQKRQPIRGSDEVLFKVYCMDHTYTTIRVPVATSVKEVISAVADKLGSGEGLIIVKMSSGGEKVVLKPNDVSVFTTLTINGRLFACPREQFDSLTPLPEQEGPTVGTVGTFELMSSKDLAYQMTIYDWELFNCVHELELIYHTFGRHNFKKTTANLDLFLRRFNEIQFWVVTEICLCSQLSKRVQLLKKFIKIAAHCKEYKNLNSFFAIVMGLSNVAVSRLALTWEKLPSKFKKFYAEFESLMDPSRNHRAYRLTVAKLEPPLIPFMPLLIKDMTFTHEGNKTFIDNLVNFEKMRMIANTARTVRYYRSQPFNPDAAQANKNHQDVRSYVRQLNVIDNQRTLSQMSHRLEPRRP
# Rap guanine nucleotide exchange factor 3 (Homo sapiens), sequence (O95398 whole entry, looked up): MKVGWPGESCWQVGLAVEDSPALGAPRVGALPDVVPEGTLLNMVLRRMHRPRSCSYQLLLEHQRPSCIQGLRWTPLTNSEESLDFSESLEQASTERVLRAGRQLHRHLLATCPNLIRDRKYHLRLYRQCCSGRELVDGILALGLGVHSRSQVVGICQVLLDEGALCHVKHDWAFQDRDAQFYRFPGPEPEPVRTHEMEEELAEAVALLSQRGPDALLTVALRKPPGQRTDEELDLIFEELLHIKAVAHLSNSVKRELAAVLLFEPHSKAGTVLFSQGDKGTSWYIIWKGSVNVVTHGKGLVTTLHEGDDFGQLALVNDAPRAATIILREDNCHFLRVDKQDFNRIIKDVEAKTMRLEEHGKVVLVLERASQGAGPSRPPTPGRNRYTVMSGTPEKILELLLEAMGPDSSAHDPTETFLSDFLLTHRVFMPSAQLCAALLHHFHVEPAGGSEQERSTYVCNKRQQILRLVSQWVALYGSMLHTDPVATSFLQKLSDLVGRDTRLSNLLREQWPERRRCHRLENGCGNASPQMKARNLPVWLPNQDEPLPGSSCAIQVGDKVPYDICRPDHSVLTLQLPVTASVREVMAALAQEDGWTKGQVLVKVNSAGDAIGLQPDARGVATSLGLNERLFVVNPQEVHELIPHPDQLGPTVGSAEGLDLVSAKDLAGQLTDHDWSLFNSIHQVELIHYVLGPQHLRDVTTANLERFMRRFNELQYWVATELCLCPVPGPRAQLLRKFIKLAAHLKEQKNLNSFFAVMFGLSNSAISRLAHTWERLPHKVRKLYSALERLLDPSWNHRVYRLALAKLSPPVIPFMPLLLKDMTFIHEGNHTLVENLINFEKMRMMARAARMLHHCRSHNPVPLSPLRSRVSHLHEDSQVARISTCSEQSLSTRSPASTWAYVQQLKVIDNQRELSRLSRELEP
Structure (SMILES),Potency [1],Potency [2],activation [3],Potency [4],"activity change, negative = inhibition [5]",Potency [3],Potency [5],outcome [4]
c1ccc2c(c1)oc1c(-c3ccc4nccn4c3)cccc12,inactive,inactive,"0% [at 17.1 µM, percent relative to cAMP agonist control]",inactive,-16.8% [at 30.8 µM],,,
Cc1ccc(C(=O)OCC(=O)Nc2sccc2C(N)=O)cc1NC(=O)c1ccco1,26.9 µM (active),inactive,,inactive,,inactive,inactive,
O=C(COC(=O)Cc1ccc(Cl)cc1)Nc1ccc2[nH]c(=O)[nH]c2c1,inactive,inactive,"-3.41% [at 17.1 µM, percent relative to cAMP agonist control]",inactive,-14.8% [at 30.8 µM],,,
Cc1cc(OC(C)C(=O)NCCc2c[nH]c3ccccc23)c2c(C)cc(=O)oc2c1 (stereo not given),inactive,inactive,,inactive,,inactive,inactive,
Cc1ccc(S(=O)(=O)Nc2ccccc2C=Nc2cccc(C)c2C)cc1,inactive,inactive,,inactive,,inactive,inactive,
COc1ccc2c(c1)CC/C(=C\Nc1ccc3c(c1)OCO3)C2=O,inactive,112 µM (active),,inactive,,100 µM (active),inactive,
COc1ccc(C(NC(C)=O)c2cc(Cl)c3cccnc3c2O)cc1 (stereo not given),inactive,inactive,"3.14% [at 17.1 µM, percent relative to cAMP agonist control]",inactive,-6.93% [at 30.8 µM],,,
Cc1c(Br)c(=O)oc2c(Br)c(O)c(O)cc12,3.16 µM (active),inactive,"9.71% [at 17.1 µM, percent relative to cAMP agonist control]",inactive,21.7% [at 30.8 µM],,,
CCc1nn2c(-c3ccccc3OC)ccnc2c1-c1ccccc1,inactive,inactive,,,,inactive,inactive,inactive [at 12.7 µM]
O=C1NC(=Nc2ccccc2)S/C1=C\C=C\c1ccco1,16.9 µM (active),inactive,,inactive,,inactive,inactive,
N#C/C(=C\c1ccc(O)c(O)c1)C(=O)Nc1cccc2ncccc12,7.57 µM (active),inactive,,inactive,,inactive,inactive,
O=C(OCC(=O)N1CCCC1=O)c1cc(Cl)ccc1O,inactive,inactive,,inactive,,inactive,inactive,
COc1ccc(OC)c(Nc2nc3ccccc3nc2-n2nc(C)cc2C)c1,inactive,inactive,,inactive,,inactive,inactive,
CC(C)C1CC2=C(C(=O)OC(C)(C)O2)C(c2ccc(F)cc2)O1 (stereo not given),inactive,inactive,"4.14% [at 17.1 µM, percent relative to cAMP agonist control]",inactive,-3.34% [at 30.8 µM],,,
COc1ccc(S(=O)(=O)Nc2cccc(F)c2)cc1C,inactive,inactive,"1.76% [at 17.1 µM, percent relative to cAMP agonist control]",inactive,-14.5% [at 30.8 µM],,,
COc1cccc(C2=NN(C(=O)c3ccco3)C(O)(C(F)(F)F)C2)c1 (stereo not given),inactive,inactive,"1.71% [at 17.1 µM, percent relative to cAMP agonist control]",inactive,-10.8% [at 30.8 µM],,,
COc1cc(/C=C2/C(=O)NN(c3ccc(Cl)cc3)C2=O)ccc1OC(=O)c1ccco1,47.8 µM (active),inactive,,inactive,,inactive,inactive,
O=c1[nH]c(Nc2ccccc2)cc2ccccc12,37.9 µM (active),inactive,,inactive,,inactive,inactive,
OCc1cccc(-c2cnc3c(Nc4cccc(OC(F)(F)C(F)F)c4)nccn23)c1,inactive,inactive,"-0.754% [at 17.1 µM, percent relative to cAMP agonist control]",inactive,9.1% [at 30.8 µM],,,
CCOC(=O)C1CCN(C(c2cc(OC)c(OC)c(OC)c2)c2sc3nc(C)nn3c2O)CC1 (stereo not given),inactive,inactive,"3.51% [at 17.1 µM, percent relative to cAMP agonist control]",inactive,-38.9% [at 30.8 µM],,,
COc1cccc(NC(=O)CCNC(=O)Cn2ccc3ccccc3c2=O)c1,inactive,inactive,,inactive,,inactive,inactive,
CC1CC(C)CN(C(=O)COC(=O)CNC(=O)C23CC4CC(CC(C4)C2)C3)C1 (stereo not given),inactive,inactive,,inactive,,inactive,inactive,
O=C1/C(=C/C=C/c2ccco2)SC(=S)N1NS(=O)(=O)c1ccccc1,5.62 µM (active),inactive,"11.3% [at 17.1 µM, percent relative to cAMP agonist control]",inactive,17.5% [at 30.8 µM],,,
O=C(c1ccc([N+](=O)[O-])o1)N1CCN(c2nc3c(Cl)cccc3s2)CC1,inactive,inactive,,inactive,,inactive,inactive,

Structure (SMILES),Potency [1],Potency [2],activation [3],Potency [4],"activity change, negative = inhibition [5]",Potency [3],Potency [5],outcome [4]
O=C(O)c1ccccc1NS(=O)(=O)c1ccc(NN=Cc2ccc(F)cc2)c([N+](=O)[O-])c1,26.9 µM (active),inactive,,inactive,,inactive,inactive,
COc1cc(OC)nc(Oc2cc(/C=N/O)ccc2OC)n1,inactive,inactive,"-0.415% [at 17.1 µM, percent relative to cAMP agonist control]",inactive,-10.5% [at 30.8 µM],,,
O=c1cc(CSc2ccccc2)nc(-c2ccncc2)[nH]1,inactive,inactive,,inactive,,inactive,inactive,
CCc1ccc(S(=O)(=O)/N=C2\C=C(NS(=O)(=O)c3ccccc3)C(=O)c3ccccc32)cc1,19 µM (active),inactive,,inactive,,inactive,inactive,
CCC(C(=O)OCC(=O)Nc1cc(C)ccc1OC)c1ccccc1 (stereo not given),inactive,inactive,"3.82% [at 17.1 µM, percent relative to cAMP agonist control]",inactive,-13% [at 30.8 µM],,,
CSC1=NC2(CCN(C(=O)NC3CCCCC3)CC2)N=C1c1ccc(C)cc1,inactive,inactive,,inactive,,inactive,inactive,
O=C1C(c2ccccc2)=[N+]([O-])c2ccccc21,inactive,inactive,,inactive,,inactive,inactive,
CC(=O)N1N=C(N)SC1c1ccc(Cl)c(Cl)c1 (stereo not given),inactive,inactive,"-0.153% [at 17.1 µM, percent relative to cAMP agonist control]",inactive,-0.904% [at 30.8 µM],,,
C(=C\c1ccccc1)/CN1CCN(C(c2cc3ccccc3o2)c2nnnn2C2CCCC2)CC1 (stereo not given),inactive,inactive,"0% [at 17.1 µM, percent relative to cAMP agonist control]",inactive,19.5% [at 30.8 µM],,,
COc1ccc(C(C)=NNc2ccc([N+](=O)[O-])cc2S(=O)(=O)Nc2ccccc2C(=O)O)c(OC)c1,37.9 µM (active),inactive,,75.7 µM (active),,inactive,inactive,
CCN(CC)CCn1c2c(c(SCC(=O)Nc3nc4ccccc4s3)nc1=O)CCCC2,inactive,inactive,,inactive,,inactive,inactive,
CCOC(=O)[C@H]1Nc2ccc(Cl)cc2[C@@H]2[C@H]1C1CC(c3ccccc31)N2C(=O)OCc1ccccc1 (stereo not given in full),inactive,inactive,"1.97% [at 17.1 µM, percent relative to cAMP agonist control]",inactive,4.44% [at 30.8 µM],,,
CCOc1ccc(NC(=O)CN(C)C(=O)c2cc(C3CC3)nn2-c2ccccc2)cc1OCC,inactive,inactive,,inactive,,inactive,inactive,
O=C(Nc1ccccc1)c1ccccc1Br,inactive,inactive,,inactive,,inactive,inactive,
COc1cc2cc(CNc3ccc(C)cc3)c(=O)n(CC(=O)Nc3ccc(F)cc3F)c2cc1OC,inactive,inactive,,inactive,,inactive,inactive,
CCOC(=O)c1ccccc1NC(=O)c1c(-c2ccccc2)noc1C,inactive,inactive,,inactive,,inactive,inactive,
O=C(NCCN1CCCC1)C(c1ccccc1)c1ccccc1,inactive,inactive,,inactive,,inactive,inactive,
CNc1ccc(/C=C(\C#N)C(=O)Nc2ccccn2)cc1[N+](=O)[O-],inactive,inactive,"0.449% [at 17.1 µM, percent relative to cAMP agonist control]",inactive,-23.3% [at 30.8 µM],,,
COc1cccc(NC(=O)c2csc3c2CCCC3)c1,inactive,inactive,"8.66% [at 17.1 µM, percent relative to cAMP agonist control]",inactive,-28.5% [at 30.8 µM],,,
Cc1ccc(N2C(=O)c3ccccc3C2C(=O)c2ccc(O)cc2O)cc1 (stereo not given),inactive,inactive,,inactive,,inactive,inactive,
NS(=O)(=O)c1ccc(Nc2nc3ccccc3nc2NS(=O)(=O)c2cccc([N+](=O)[O-])c2)cc1,75.7 µM (active),inactive,,inactive,,inactive,inactive,
CCc1cccc2c(C(=O)COC(=O)c3nccnc3N)c[nH]c12,inactive,inactive,,inactive,,inactive,inactive,
O=C(OCC(=O)N1CCN(S(=O)(=O)c2ccc(Cl)cc2)CC1)c1cccc(OC(F)F)c1,inactive,inactive,"0.331% [at 17.1 µM, percent relative to cAMP agonist control]",inactive,-17.2% [at 30.8 µM],,,
